Test results as given in PubChem BioAssay (Tox21).
Inconclusive results are not listed. A call without a number means that no potency is given here. Calls of active or inactive are those of the source. Calls follow the shape of the full dose curve.

The compounds below were run against Muscarinic acetylcholine receptor M1 (Homo sapiens) (UniProt P11229) (assay: Cholinergic receptor muscarinic 1 (CHRM1) small molecule antagonists, cell-based qHTS assay (AID 1963588; also: nearly all actives have a fitted effect of over 40% in size)). Conditions: CHRM1-CHO antagonist mode, calcium flux fluorescence; series mostly up to 61.5 µM.
Sequence of Muscarinic acetylcholine receptor M1 (Homo sapiens) (P11229 whole entry, looked up): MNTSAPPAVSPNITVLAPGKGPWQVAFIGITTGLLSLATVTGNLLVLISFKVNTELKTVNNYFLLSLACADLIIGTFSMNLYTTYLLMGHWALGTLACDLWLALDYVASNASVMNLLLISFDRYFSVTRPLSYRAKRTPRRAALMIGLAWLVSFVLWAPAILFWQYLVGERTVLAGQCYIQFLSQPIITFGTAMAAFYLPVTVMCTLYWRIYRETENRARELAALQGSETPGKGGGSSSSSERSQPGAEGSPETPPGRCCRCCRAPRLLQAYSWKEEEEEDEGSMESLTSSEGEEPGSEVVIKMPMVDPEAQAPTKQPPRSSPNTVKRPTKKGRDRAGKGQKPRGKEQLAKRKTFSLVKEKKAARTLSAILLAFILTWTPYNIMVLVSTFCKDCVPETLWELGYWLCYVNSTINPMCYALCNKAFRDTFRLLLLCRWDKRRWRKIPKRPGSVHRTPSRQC
From the text: National Center for Advancing Translational Sciences [NCATS]
Division of Preclinical Innovation [DPI]
U.S. Environmental Protection Agency [EPA]
National Institutes of Environmental Health Sciences [NIEHS]
National Toxicology Program [NTP]
U.S. Food and Drug Administration [FDA]
The CHRM1 is a muscarinic receptor. This receptor plays a crucial role in learning and memory processes and has long been identified as a promising therapeutic target for the improvement of cognitive decline in Alzheimer's disease (AD). The CHRM1-CHO cell line stably expressing human muscarinic acetylcholine receptor M1 (CHRM1) can be used for screening agonists and antagonists of interactions between CHRM1 and its ligands. The CHRM1-CHO Calcium Flux Assay is a homogeneous fluorescence-based assay for detecting the intracellular calcium level using FDSS kinetic plate reader system.
Tox21 Assay Protocol Summary:
CHRM1-CHO cells were dispensed at 1000 cells/3uL/well in 1536-well black-clear bottom plates using a Multidrop Dispenser. After the assay plates were incubated at a 37 C/5% CO2 incubator for 18 h, 3 uL of Dye Loading Buffer was transferred to the assay plate by a Flying Reagent Dispenser. The assay plates were incubated at 37 C for 1h. For antagonist mode, 23 nL of compounds dissolved in DMSO, positive controls or DMSO only was transferred to the assay plate by a pin tool. After 5 min incubation at room temperature, 1.5 uL of acetylcholine at 50nM was added to each well. The fluorescence intensity in the plates was measured using FDSS 7000EX kinetic plate reader for 3 min at 1 sec intervals. Each test compound was measured at 15 concentrations in three independent runs.

Structure (SMILES) | Potency | activity, negative = inhibition
CC(C)OC(C)C | inactive | 
CC(C)(C)OCC1CO1 (stereo not given) | inactive | 
c1ccsc1 | inactive | 
O=C(NCN1CCOCC1)c1cnccn1 | inactive | 
CCCCC(CC)COP(=O)(O)OCC(CC)CCCC (stereo not given) | inactive | 
C1CCC2OC2C1 (stereo not given) | inactive | 
CC(=O)c1cc2ccccc2s1 | inactive | 
O=C(O)c1ccccc1C(c1ccc(O)cc1)c1ccc(O)cc1 | inactive | 
CCC(=O)OC(C)c1ccccc1 (stereo not given) | inactive | 
COc1ccc2cccc(CCNC(C)=O)c2c1 | inactive | 
CC(C)C(=O)c1c(C(C)C)nn2ccccc12 | inactive | 
Cc1cc(C)c(N=Nc2c(O)c(S(=O)(=O)O)cc3cc(S(=O)(=O)O)ccc23)cc1C |  | 26.6% [at 5.58 µM] (inactive)
Cc1c(C(=O)c2c[nH]n(C)c2=O)ccc(S(C)(=O)=O)c1C1=NOCC1 | inactive | 
Cc1ccc(C(=O)Nc2ccc(S(=O)(=O)O)c3cc(S(=O)(=O)O)cc(S(=O)(=O)O)c23)cc1NC(=O)c1cccc(NC(=O)Nc2cccc(C(=O)Nc3cc(C(=O)Nc4ccc(S(=O)(=O)O)c5cc(S(=O)(=O)O)cc(S(=O)(=O)O)c45)ccc3C)c2)c1 | inactive | 
C/C=C/C(=O)CCCC | inactive | 
CCCCCCCCCCCCCCCCC | inactive | 
N#Cc1cc(NC(=O)C(=O)O)c(Cl)c(NC(=O)C(=O)O)c1 | inactive | 
[Cl][Dy]([Cl])[Cl] | inactive | 
O=C(O)Cc1cccc(-c2cc(CCCCCCc3ccc(O[C@H]4O[C@H](CO)[C@@H](O)[C@H](O)[C@@H]4O)c(-c4cccc(CC(=O)O)c4)c3)ccc2O[C@H]2O[C@H](CO)[C@@H](O)[C@H](O)[C@@H]2O)c1 |  | 12.9% [at 0.232 µM] (inactive)
COc1nc(N)nc2nc[nH]c12 | inactive | 

Structure (SMILES) | Potency | activity, negative = inhibition
COC(=O)c1ccc([N+](=O)[O-])cc1 | inactive | 
CO[Si](CCCOCC1CO1)(OC)OC (stereo not given) | inactive | 
O=C(O)CCCCCCCCCCC(=O)O | inactive | 
CCOc1ccccc1C(N)=O | inactive | 
CC(O)C(C)O (stereo not given) | inactive | 
CCC(C)c1ccccc1 (stereo not given) | inactive | 
CCC(C)C1N=C(C)C(C)S1 (stereo not given) | inactive | 
CC(O)CNCC(C)O (stereo not given) | inactive | 
CC(=O)c1ccc(O)c(C(N)=O)c1 | inactive | 
O=C(Nc1ccc([N+](=O)[O-])cc1)Nc1ccc([N+](=O)[O-])cc1 (tested in a mixture with another compound) | inactive | 
CCCCCCN | inactive | 
O=C(O)CCCCCCCCCCCC(=O)O | inactive | 
C=C(C)[C@@H]1CCC2=CC(=O)C[C@@H](C)[C@]2(C)C1 | inactive | 
CC(=O)SC[C@@H](C)C(=O)N1CCC[C@H]1C(=O)N[C@@H](Cc1ccccc1)C(=O)O | inactive | 
CC(=O)/C=C/c1ccco1 | inactive | 
Nc1nnnn1-c1ccccc1 | inactive | 
COC(c1ccccc1)(c1ccccc1)[C@H](Oc1nc(C)cc(C)n1)C(=O)O | inactive | 
CCCC(C)CCC(C)=O (stereo not given) | inactive | 
COCCCOc1cc(C[C@@H](C[C@H](N)[C@@H](O)C[C@H](C(=O)NCC(C)(C)C(N)=O)C(C)C)C(C)C)ccc1OC | inactive | 
O=C(O)c1cc(=O)c2ccccc2o1 | inactive | 
